# Experiments:
# Test in all cases: SPOT peptide array binding signal intensity (averaged, normalized) (arbitrary units (background-subtracted, floor 0; scale differs between SH3 domains)); higher = stronger binding of the SH3 domain to the peptide
# AgAbp1 = biological target: AgAbp1
# In short: (§1)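 Binding signal refers to normalized, background-subtracted spot intensity averaged over replicates, expressed in arbitrary units that differ between domains. GST-fused SH3 domains from four yeast species were incubated at 10 μg/ml overnight at 4°C on cellulose membranes of synthetic 15-mer peptides with cysteines replaced by serines. Bound protein was detected with anti-GST antibody, an HRP anti-mouse secondary and luminol, and quantified with Genespotter.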
# AgBbc1 = biological target: AgBbc1
# In short: as §1
# AgBem1-D1 = biological target: AgBem1-D1
# In short: as §1
# AgBzz1-D1 = biological target: AgBzz1-D1
# In short: as §1
# AgBzz1-D2 = biological target: AgBzz1-D2
# In short: as §1
# AgCyk3 = biological target: AgCyk3
# In short: as §1
# AgFus1 = biological target: AgFus1
# In short: as §1
# AgHof1 = biological target: AgHof1
# In short: as §1
# AgHse1 = biological target: AgHse1
# In short: as §1
# AgLsb1 = biological target: AgLsb1
# In short: as §1
# AgLsb4 = biological target: AgLsb4
# In short: as §1
# AgMyo5 = biological target: AgMyo5
# In short: as §1
# AgNbp2 = biological target: AgNbp2
# In short: as §1
# AgRvs167 = biological target: AgRvs167
# In short: as §1
# AgSho1 = biological target: AgSho1
# In short: as §1
# AgSla1-D1-D2 = biological target: AgSla1-D1-D2
# In short: as §1
# AgSla1-D3 = biological target: AgSla1-D3
# In short: as §1
# CaAbp1-D1 = biological target: CaAbp1-D1
# In short: as §1
# CaAbp1-D2 = biological target: CaAbp1-D2
# In short: as §1
# CaBbc1 = biological target: CaBbc1
# In short: as §1
# CaBem1-D1 = biological target: CaBem1-D1
# In short: as §1
# CaBzz1-D1 = biological target: CaBzz1-D1
# In short: as §1
# CaBzz1-D2 = biological target: CaBzz1-D2
# In short: as §1
# CaCyk3 = biological target: CaCyk3
# In short: as §1
# CaFus1 = biological target: CaFus1
# In short: as §1
# CaHof1 = biological target: CaHof1
# In short: as §1
# CaHse1 = biological target: CaHse1
# In short: as §1
# CaLsb1 = biological target: CaLsb1
# In short: as §1
# CaLsb4 = biological target: CaLsb4
# In short: as §1
# CaMyo5 = biological target: CaMyo5
# In short: as §1
# CaNbp2 = biological target: CaNbp2
# In short: as §1
# CaRvs167 = biological target: CaRvs167
# In short: as §1
# CaRvs167-3 = biological target: CaRvs167-3
# In short: as §1
# CaSho1 = biological target: CaSho1
# In short: as §1
# CaSla1-D1-D2 = biological target: CaSla1-D1-D2
# In short: as §1
# CaSla1-D3 = biological target: CaSla1-D3
# In short: as §1
# ScAbp1 = biological target: ScAbp1
# In short: as §1
# ScBbc1 = biological target: ScBbc1
# In short: as §1
# ScBem1-D1 = biological target: ScBem1-D1
# In short: as §1
# ScBzz1-D1 = biological target: ScBzz1-D1
# In short: as §1
# ScBzz1-D2 = biological target: ScBzz1-D2
# In short: as §1
# ScCyk3 = biological target: ScCyk3
# In short: as §1
# ScFus1 = biological target: ScFus1
# In short: as §1
# ScHof1 = biological target: ScHof1
# In short: as §1
# ScHse1 = biological target: ScHse1
# In short: as §1
# ScLsb1 = biological target: ScLsb1
# In short: as §1
# ScLsb2 = biological target: ScLsb2
# In short: as §1
# ScLsb3 = biological target: ScLsb3
# In short: as §1
# ScLsb4 = biological target: ScLsb4
# In short: as §1
# ScMyo3 = biological target: ScMyo3
# In short: as §1
# ScMyo5 = biological target: ScMyo5
# In short: as §1
# ScNbp2 = biological target: ScNbp2
# In short: as §1
# ScPex13 = biological target: ScPex13
# In short: as §1
# ScRvs167 = biological target: ScRvs167
# In short: as §1
# ScSho1 = biological target: ScSho1
# In short: as §1
# ScSla1-D1-D2 = biological target: ScSla1-D1-D2
# In short: as §1
# ScSla1-D3 = biological target: ScSla1-D3
# In short: as §1
# SpAbp1-D1 = biological target: SpAbp1-D1
# In short: as §1
# SpBbc1 = biological target: SpBbc1
# In short: as §1
# SpBzz1-D1 = biological target: SpBzz1-D1
# In short: as §1
# SpBzz1-D2 = biological target: SpBzz1-D2
# In short: as §1
# SpCyk3 = biological target: SpCyk3
# In short: as §1
# SpHof1 = biological target: SpHof1
# In short: as §1
# SpHof1-2 = biological target: SpHof1-2
# In short: as §1
# SpHof1-3 = biological target: SpHof1-3
# In short: as §1
# SpHse1 = biological target: SpHse1
# In short: as §1
# SpLsb1 = biological target: SpLsb1
# In short: as §1
# SpLsb4 = biological target: SpLsb4
# In short: as §1
# SpMyo1 = biological target: SpMyo1
# In short: as §1
# SpNbp2 = biological target: SpNbp2
# In short: as §1
# SpPex13 = biological target: SpPex13
# In short: as §1
# SpRvs167 = biological target: SpRvs167
# In short: as §1
# SpSla1-D1-D2 = biological target: SpSla1-D1-D2
# In short: as §1
# SpSla1-D3 = biological target: SpSla1-D3
# In short: as §1
binder,measurement,setting,value
VDFTLPPPPPPPGLD,SPOT peptide array binding signal intensity,AgAbp1,4
same,SPOT peptide array binding signal intensity,AgBbc1,≤ 0
same,SPOT peptide array binding signal intensity,AgBem1-D1,≤ 0
same,SPOT peptide array binding signal intensity,AgBzz1-D1,≤ 0
same,SPOT peptide array binding signal intensity,AgBzz1-D2,≤ 0
same,SPOT peptide array binding signal intensity,AgCyk3,≤ 0
same,SPOT peptide array binding signal intensity,AgFus1,≤ 0
same,SPOT peptide array binding signal intensity,AgHof1,27.8
same,SPOT peptide array binding signal intensity,AgHse1,32
same,SPOT peptide array binding signal intensity,AgLsb1,1.5
same,SPOT peptide array binding signal intensity,AgLsb4,≤ 0
same,SPOT peptide array binding signal intensity,AgMyo5,1660
same,SPOT peptide array binding signal intensity,AgNbp2,≤ 0
same,SPOT peptide array binding signal intensity,AgRvs167,1.67
same,SPOT peptide array binding signal intensity,AgSho1,≤ 0
same,SPOT peptide array binding signal intensity,AgSla1-D1-D2,2
same,SPOT peptide array binding signal intensity,AgSla1-D3,0.5
same,SPOT peptide array binding signal intensity,CaAbp1-D1,≤ 0
same,SPOT peptide array binding signal intensity,CaAbp1-D2,9
same,SPOT peptide array binding signal intensity,CaBbc1,≤ 0
same,SPOT peptide array binding signal intensity,CaBem1-D1,≤ 0
same,SPOT peptide array binding signal intensity,CaBzz1-D1,230
same,SPOT peptide array binding signal intensity,CaBzz1-D2,≤ 0
same,SPOT peptide array binding signal intensity,CaCyk3,≤ 0
same,SPOT peptide array binding signal intensity,CaFus1,≤ 0
same,SPOT peptide array binding signal intensity,CaHof1,0.5
same,SPOT peptide array binding signal intensity,CaHse1,≤ 0
same,SPOT peptide array binding signal intensity,CaLsb1,≤ 0
same,SPOT peptide array binding signal intensity,CaLsb4,≤ 0
same,SPOT peptide array binding signal intensity,CaMyo5,29
same,SPOT peptide array binding signal intensity,CaNbp2,≤ 0
same,SPOT peptide array binding signal intensity,CaRvs167,1
same,SPOT peptide array binding signal intensity,CaRvs167-3,0.25
same,SPOT peptide array binding signal intensity,CaSho1,≤ 0
same,SPOT peptide array binding signal intensity,CaSla1-D1-D2,≤ 0
same,SPOT peptide array binding signal intensity,CaSla1-D3,≤ 0
same,SPOT peptide array binding signal intensity,ScAbp1,≤ 0
same,SPOT peptide array binding signal intensity,ScBbc1,≤ 0
same,SPOT peptide array binding signal intensity,ScBem1-D1,≤ 0
same,SPOT peptide array binding signal intensity,ScBzz1-D1,6
same,SPOT peptide array binding signal intensity,ScBzz1-D2,≤ 0
same,SPOT peptide array binding signal intensity,ScCyk3,1
same,SPOT peptide array binding signal intensity,ScFus1,≤ 0
same,SPOT peptide array binding signal intensity,ScHof1,17.8
same,SPOT peptide array binding signal intensity,ScHse1,≤ 0
same,SPOT peptide array binding signal intensity,ScLsb1,≤ 0
same,SPOT peptide array binding signal intensity,ScLsb2,1.5
same,SPOT peptide array binding signal intensity,ScLsb3,≤ 0
same,SPOT peptide array binding signal intensity,ScLsb4,≤ 0
same,SPOT peptide array binding signal intensity,ScMyo3,1810
same,SPOT peptide array binding signal intensity,ScMyo5,1800
same,SPOT peptide array binding signal intensity,ScNbp2,≤ 0
same,SPOT peptide array binding signal intensity,ScPex13,4.75
same,SPOT peptide array binding signal intensity,ScRvs167,2.33
same,SPOT peptide array binding signal intensity,ScSho1,≤ 0
same,SPOT peptide array binding signal intensity,ScSla1-D1-D2,≤ 0
same,SPOT peptide array binding signal intensity,ScSla1-D3,≤ 0
same,SPOT peptide array binding signal intensity,SpAbp1-D1,≤ 0
same,SPOT peptide array binding signal intensity,SpBbc1,0.5
same,SPOT peptide array binding signal intensity,SpBzz1-D1,1630
same,SPOT peptide array binding signal intensity,SpBzz1-D2,7
same,SPOT peptide array binding signal intensity,SpCyk3,1
same,SPOT peptide array binding signal intensity,SpHof1,≤ 0
same,SPOT peptide array binding signal intensity,SpHof1-2,0.75
same,SPOT peptide array binding signal intensity,SpHof1-3,1.75
same,SPOT peptide array binding signal intensity,SpHse1,11
same,SPOT peptide array binding signal intensity,SpLsb1,0.5
same,SPOT peptide array binding signal intensity,SpLsb4,≤ 0
same,SPOT peptide array binding signal intensity,SpMyo1,1110
same,SPOT peptide array binding signal intensity,SpNbp2,≤ 0
same,SPOT peptide array binding signal intensity,SpPex13,≤ 0
same,SPOT peptide array binding signal intensity,SpRvs167,1
same,SPOT peptide array binding signal intensity,SpSla1-D1-D2,≤ 0
same,SPOT peptide array binding signal intensity,SpSla1-D3,≤ 0

# Source: the supplement of paper PMC4466140
